Results: PubChem BioAssay AID1508625 (Wald Lab, School of Medicine, Case Western Reserve …, 2021)

Test: enhancers of NK cell killing of ovarian tumor cells, primary screen, imaging, OVCAR3, primary NK cells, calcein-AM imaging (AID 1508625);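 further: compound given to NK cells 16 h before adding targets at 1.5 to 1 ratio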
Settings: OVCAR3 lysis by primary NK cells, at 5 µM; z-score: measured here: robust Z-score, single-point normalisation

Compound	corrected activity, negative = more killing [%]	z-score
CCOc1ccc(C2C(N3C(=O)c4ccc([N+](=O)[O-])cc4C3=O)C(=O)N2c2ccc(Cl)cc2)cc1 (configuration not stated)	0.896	0.278
O=C(NN=Cc1c(Br)cc(Br)c(O)c1Br)c1ccncc1	-1.17	-0.607
O=C1C(=O)N(Cc2cccnc2)C(c2ccncc2)C1=C(O)c1ccc(F)cc1 (configuration not stated)	-3.73	-1.62
Cn1c(SCc2c[nH]c3cc([N+](=O)[O-])ccc23)nc2sc3c(c2c1=O)CCCC3	-1.25	-0.47
COC(=O)c1sc(N2C(=O)C(=O)C(=C(O)c3ccc(Cl)cc3)C2c2ccc(C)cc2)nc1C (configuration not stated)	-3.82	-1.66
COc1cc(C=C2C=C(c3ccc(C)cc3)OC2=O)cc(OC)c1OC	-0.351	-0.181
Cc1n[nH]c(C)c1CCC(=O)NN=Cc1ccccc1O	-1.49	-0.652
CCC1CCCCN1C(=O)c1cc2c(=O)n3ccccc3nc2s1 (configuration not stated)	-5.2	-1.47
Cc1ccc(-n2nc(C)c(C=Cc3onc(C)c3[N+](=O)[O-])c2C)cc1	-6.18	-1.84
Brc1cccc(-c2nnc3sc(CN4CCOCC4)cn23)c1	-6.12	-1.74
COc1cc2c(cc1NC(=O)COc1ccccc1F)oc1ccccc12	0.193	0.0792
O=C(CCCn1c(=S)[nH]c2cc3c(cc2c1=O)OCO3)NC1CC1	-7.46	-1.98
CCC(C)NC(=O)Cn1c(=O)n(-c2cc(OC)cc(OC)c2)c(=O)c2sccc21 (configuration not stated)	-7.6	-2.16
CCOC(=O)c1ccc2c(c1)[C@@H]1C=CC[C@@H]1[C@H](c1ccccc1Br)N2	3.06	0.914
COCCNC(=O)c1cc2cc3ccc(Cl)cc3nc2o1	-3.66	-0.897
O=C(O)c1cc(Cl)ccc1NS(=O)(=O)c1ccc(Cl)cc1	-1.75	-0.369
c1ccc(OCCCc2nc(-c3ccccn3)no2)cc1	-2.46	-1.37
c1cncc(CNC23CC4CC(CC(C4)C2)C3)c1	-3.27	-1.04
Cc1cccn2c(=O)c3cc(C(=O)N4CCCCCC4)sc3nc12	-6.34	-1.8
Cc1ccc(-n2c(C)cc(C(=S)N3CCOCC3)c2C)cc1Cl	-4.03	-1.54
Nc1cc(OC(=O)c2cccs2)nn1S(=O)(=O)c1ccccc1	-4.31	-1.37
CC(C(=O)N1CCN(c2ccccc2)CC1)c1ccc([N+](=O)[O-])cc1 (configuration not stated)	-3.44	-1.91
CCOC(=O)C(Cc1ccccc1)C(=O)N(C1CCCCC1)C1CCCCC1 (configuration not stated)	-3.39	-1.82
COc1cc(OC)c(C=C2C(=O)NC(=S)N(c3ccc(Cl)cc3)C2=O)cc1Br	-2.07	-1.07

Compound	corrected activity, negative = more killing [%]	z-score
CCOCCCNC(=O)c1ccc(N2CCCC2=O)cc1	-4.67	-1.26
C(=Cc1ccccc1)CN1CCN(C2c3ccccc3-c3ccccc32)CC1	-0.148	-0.0313
CCCCC1(CC(=O)N2CCOCC2)C(=O)N(c2ccccc2)N(c2ccccc2)C1=O	-2.63	-0.786
O=c1cc(O)c2c(n1-c1ccccc1)CCCC2	-7.04	-2.18
Cc1oc(-c2cccc(Br)c2)nc1CN1CCC(C(=O)NCc2ccc(Cl)cc2)CC1	-6.33	-1.71
O=C1C(=Cc2ccccc2)SC(=S)N1C1CCS(=O)(=O)C1 (configuration not stated)	-2.25	-0.887
Cc1ccc2c(c1)NCC(C(=O)O)O2 (configuration not stated)	-4.87	-1.31
COc1cccc(C(=O)N2CCN(C(=O)c3ccccc3OC)CC2)c1	-2.57	-1.15
COc1cccc(N2CCN(C(=O)Nc3ccc(F)cc3)CC2)c1	-2.57	-1.43
Cc1ccc(N2C(=O)CC(NCCc3ccc(F)cc3)C2=O)cc1 (configuration not stated)	-3.27	-1.25
COc1cc(C=NS(=O)(=O)c2cccs2)cc(Br)c1O	-1.94	-0.74
COCc1cc(C)[nH]c(=O)c1C(=O)NC12CC3CC(CC(C3)C1)C2	-5.27	-1.57
Brc1ccc(SCCc2nc3ccccc3o2)cc1	-4.19	-1.56
CCOc1ccc(-n2c(SCc3ccccc3Cl)nc3c(c2=O)SCC3)cc1	-3.11	-0.774
Cc1ccc(-c2noc(-c3ccccc3F)n2)cc1	-2.22	-0.911
COc1ccc(NC(=O)c2sc3cc([N+](=O)[O-])ccc3c2Cl)c(OC)c1	-2.66	-0.942
CCc1cccc(NC(=O)CN(C)S(=O)(=O)c2cccs2)c1	-4.79	-1.36
CN(C)c1ccc(C=C(C(=O)c2ccccc2)c2nc3ccccc3[nH]2)cc1	-1.99	-1.03
COc1ccc(C(N)=NOC(=O)c2cc(Cl)ccc2Cl)cc1	-1.41	-0.786
Clc1ccc(OCCN2CCc3ccccc3C2)cc1	-1.86	-1.03
CCOC(=O)C(C)Sc1nc2c([nH]c3ccccc32)c(=O)n1C (configuration not stated)	-3.61	-0.899
O=C(Nc1ccc([N+](=O)[O-])cc1)c1cc2c(=O)n3ccccc3nc2s1	-3.21	-0.91
CCCCN(C(=O)c1cnc2n(c1=O)CCS2)c1ccccc1	-5.28	-1.68
Cc1ccc(Cl)cc1N1C(=O)CN(Cc2cccs2)C1=S	-2.1	-0.567

Compound	corrected activity, negative = more killing [%]	z-score
COc1ccc(-n2c(=S)[nH]c3cc(C(=O)O)ccc3c2=O)cc1	-5.11	-1.63
COc1ccc(NC(=O)NCc2ccncc2)cc1	-2.54	-1.41
Cc1c(C(=O)OC(C)C)sc(NC(=O)c2cc3ccccc3c(=O)o2)c1C(=O)OC(C)C	-4.01	-1.65
COc1ccc2c(c1)c(C(C)=O)c(C)n2-c1ccccc1C	-0.941	-0.487
CC(=O)c1cccc(NC(=O)COc2ccccc2C)c1	-1.74	-0.9
CC(C)=NNC(=O)C(=O)Nc1cccc(Cl)c1	-3.01	-1.56
CC(=O)Nc1cccc(N=Cc2cc(Cc3ccccc3)cc([N+](=O)[O-])c2O)c1	-1.97	-0.698
NC(=O)CN1CCOCCN(CC(N)=O)CCOCC1	-12.6	-2.65
CCOc1cccc(C=NN2CCN(Cc3ccccc3)CC2)c1O	-2.77	-1.21
CCOc1ccccc1NC(=O)CC1Sc2ccc(C(F)(F)F)cc2NC1=O (configuration not stated)	-3.99	-2.14
C#CCN1C(=O)C(O)(CC(=O)c2cccc3ccccc23)c2ccccc21 (configuration not stated)	-5.41	-2.06
O=C(CC1Sc2ccccc2NC1=O)Nc1ccc2c(c1)OCO2 (configuration not stated)	-2.14	-0.818
Cc1nc2ccc3nc(NC(=O)c4cc([N+](=O)[O-])ccc4Cl)sc3c2s1	-2.51	-0.528
COc1ccc(-c2nocc2C(N)=O)cc1OC	-3.72	-1.63
CC(C(=O)O)N1C(=O)C2C3CCC(C3)C2C1=O (configuration not stated)	1.01	0.359
CC1C2CCCN2CCN1Cc1cccc(Oc2ccccc2)c1 (configuration not stated)	-1.23	-0.537
C=CCn1c2ccccc2c2nnc(SCc3[nH]c(C(=O)OCC)c(C)c3C(C)=O)nc21	-1.4	-0.435
COc1ccc(N2C(=O)c3ccc(C)cc3C2=O)cc1OC	-6.75	-2.54
Cc1ccc(-n2c(SCC(=O)Nc3cccc(F)c3)nc3c(c2=O)SCC3)cc1	-3.47	-0.864
C=CCn1c(COc2cccc3cccnc23)nnc1SCC(=O)OC	-7.09	-2.01
O=C(O)C1C2C=CC(O2)C1C(=O)N1CCC(Cc2ccccc2)CC1 (configuration not stated)	-3.25	-1.34
O=C(Oc1cccc(NC(=O)c2ccccc2Cl)c1)c1ccc(Cl)c(S(=O)(=O)N2CCCCC2)c1	-3.19	-1.2
Cc1nnc(NC(=O)CSc2nc3c(c(=O)n2-c2ccccc2)SCC3)s1	-0.367	-0.0912
Cc1onc(-c2ccccc2)c1C(=O)Nc1cccc(Br)c1	-5.57	-1.98

Compound	corrected activity, negative = more killing [%]	z-score
CN(C)c1ccc(C(=O)N2N=C(c3ccc(Cl)cc3)CC2(O)C(F)(F)F)cc1 (configuration not stated)	-4.5	-1.72
CCC(=O)NC(Nc1ccccc1Cl)(C(F)(F)F)C(F)(F)F	-0.701	-0.276
COCc1cccc(NS(=O)(=O)Cc2ccccc2)c1	0.328	0.183
CCCCn1c(=S)[nH]c2cc3ccccc3cc2c1=O	-1.52	-0.403
Cc1ccc(C)c(C(=O)COC(=O)CNS(=O)(=O)c2ccccc2)c1	-1.55	-0.589
COc1cc(C=Nc2ccc(Oc3ccccc3)cc2)ccc1OC(C)=O	-3.39	-1.34
Cc1c(C(=O)Oc2cccc3ccccc23)cccc1[N+](=O)[O-]	-7.35	-2.77
Cc1ccc(-c2coc3c(C)c4oc(=O)c5c(c4cc23)CCC5)cc1	-5.02	-1.5
Cc1ccc(OCc2ccc([N+](=O)[O-])cc2)cc1C	-1.29	-0.719
CCc1ccc(-n2c(C)nc3cc(C(=O)NCc4cccnc4)ccc32)cc1	-5.32	-1.43
CC(C)CCNC(=O)c1c[nH]c2ccc(S(=O)(=O)N3CC(C)CC(C)C3)cc2c1=O (configuration not stated)	-3.33	-1.21
O=C(CSc1nc2cc3c(cc2c(=O)n1Cc1ccco1)OCO3)NCc1ccccc1	-4.67	-1.24
Cc1cc(N2CCN(C(=O)c3cccc(F)c3F)CC2)c(F)cc1[N+](=O)[O-]	-4.4	-1.92
OCCNCCCOc1ccccc1F	-1.78	-0.566
CCCNC(=O)C(=O)Nc1ccc(C(C)C)cc1	-1.6	-0.603
O=C(NN=Cc1cccc2ccccc12)c1cncc(Br)c1	-7.56	-2.98
COc1ccc(CNCC2OCCc3ccccc32)cc1OC (configuration not stated)	-5.1	-1.95
O=C(NCC1CCCO1)Nc1cccc(Cl)c1 (configuration not stated)	1.53	0.544
O=C(O)CCn1ncc2ccccc21	-4.13	-1.31
COc1ccc(CNC(=O)CSc2nc3cc(Cl)ccc3s2)cc1	-1.73	-0.516
CC(=O)OC1CC(C)N(C(=O)c2ccccc2)c2ccc(C)cc21 (configuration not stated)	-5.57	-1.73
O=C(c1ccccc1Br)N1N=C(c2ccccc2)CC1(O)C(F)(F)F (configuration not stated)	-3.24	-1.24
COc1ccc(-c2nn(-c3ccccc3)cc2C(=O)OCc2ccccc2)cc1	-2.27	-1.22
Cc1cccc(N2C(=O)c3ccc(NC(=O)c4ccc(Br)cc4)cc3C2=O)c1	-3.53	-1.25
